Numbering of substitutions follows the chain as printed. In all, about 24,000 sequences were measured (“enrichment r”: median about 0.99, highest 2% from about 3.7 on). The full list was thinned out, with the highest values kept by preference.
B1: chr2:42509997:42509998:+_ENSG00000143924_ENST00000318522|hu_mus|hu_hu_hu_mus_True|38_108 (ssRNA)
RNA: GGGAGUUCUACAGUCCGACGAUCUCGCUGAGUUCUCUCCUCAUAAUUAAACAGGACUACCACUGAGGCGAUAAAAUAAACUAUCUCCCCUGUGGGAAGAAGGUAAACAUUCGCUCUACAGUCCUUUCCUCGAUAACCGUAUACCAACAGAGGAUUGAGCAUCA
B2: chr5:72798899:72798900:+_ENSG00000145741_ENST00000335895|hu_mus|motif|central (ssRNA)
RNA: GGGAGUUCUACAGUCCGACGAUCGGGUGCUUUUCCAUCCACAGAUUGUUUGGGCAGAGCUUCAGCCAGUCUCCUUAAACGGGUCAGGCUGUCUGCACCAAGCUGGUUGAGGAUGCUGGGAAGCAUUUCUGUCAGCUGCUUUGUCAACAGAGGAUUGAGCAUCA
B3: 160239608_160243617_1107_3pUTR_ENSG00000186432_ENST00000334256|human|control|control (ssRNA)
RNA: GGGAGUUCUACAGUCCGACGAUCAGGAACUAUUCCAGAGUCUAUUACCAUCUGUAUUUGUUCAUUGCCAGCAUCAGUAAGGUAAGAGAGGGCCCAGACUGUGUCUACCAGUAUAUUUACAUCUGUGUGAUGAAUUAAAACACACAACAGAGGAUUGAGCAUCA
B4: chrX:71099370:71099371:-_ENSMUSG00000031391_ENSMUST00000102871|mus_hu|FALSE|FALSE (ssRNA)
RNA: GGGAGUUCUACAGUCCGACGAUCUUUAUUUUUCCUGGGAUGGGUUCAUCAAAGCUAAUUGCUAUCAAUCCUAGAAACCACCUAGGGACUCAGACAUCUGCCUACACACUAGUGGCGUAAAGGGAAGGACAGGGGUACAAACUUCAACAGAGGAUUGAGCAUCA
B5: chr8:29927545:29927546:-_ENSG00000133872_ENST00000521265|hu_mus|FALSE|FALSE (ssRNA)
RNA: GGGAGUUCUACAGUCCGACGAUCAGAGGACUCGUAGCCUUCACAGCUCACCACAGUUUUGCCAAAUUUGUAUGCAAUAUCCAAGUCGGUCUUACAUUCCCACUGUACAUCGUAGCCAUCCCAGCCUUUGUUCUGGCACUGUAUCAACAGAGGAUUGAGCAUCA
B6: chr15:98568902:98568903:-_ENSMUSG00000051853_ENSMUST00000053183|mus_hu|FALSE|FALSE (ssRNA)
RNA: GGGAGUUCUACAGUCCGACGAUCGGCCAGGGAAAUGAAUACAUUUUUAAAUGAAAUAGAACCUCCAACACCCCCCCCACAACCACCACACACAAACACACCCACACCCAUAUACACACACACUCACACACACACACAGGCCUACAACAGAGGAUUGAGCAUCA
B7: chr3:151883435:151883436:+_ENSMUSG00000028034_ENSMUST00000166984|mus_mus|motif|central (ssRNA)
RNA: GGGAGUUCUACAGUCCGACGAUCCAUUUCUCCAUUUCUUCCUAUUACAAUGCCAACAGCAAAUCUUGGAAUUGGGACAUCGGUCCCUUCAUUGCCUCCUAUUCUUGAGCCAUACUCAUUCCGCACUUCUCUGAAACCACCUUGCAACAGAGGAUUGAGCAUCA
B8: chr1:66486067:66486068:+_ENSMUSG00000015222_ENSMUST00000077355|mus_hu|FALSE|FALSE (ssRNA)
RNA: GGGAGUUCUACAGUCCGACGAUCUUAUCCAGGUCCCAAAUGUUAAUAACUUAAUUGAAUCUUUCUUCCCAUUUAUACAAAAUAACACUUUAAAAAAACUUAUUUCUUACAUGCUCUUCCCUUCCUGCAAUCAGACUCCUUGGUCAACAGAGGAUUGAGCAUCA
B9: chr14:63839279:63839280:-_ENSG00000154001_ENST00000337537|hu_hu|motif|central (ssRNA)
RNA: GGGAGUUCUACAGUCCGACGAUCUUAAAAGGAAAAAAGGAAAACAAGGAAAAAAAACCACCCCAAACCCCAAAAAACUCGGAACACUUAAAAAUGCCAAUAACAUCCAUACAUCCCUUUCCCAUCCCACCCUCAUCCCCACAACAACAGAGGAUUGAGCAUCA
B10: chr7:135832672:135832673:+_ENSMUSG00000042105_ENSMUST00000118605|mus_mus|FALSE|FALSE (ssRNA)
RNA: GGGAGUUCUACAGUCCGACGAUCCACGCCAAAAAUUCCAUCACGACACAAUUUUUACACACACACCAAAAAACAAAAAAAACAAAAAAAAAAAAAAAAAACCCAAAAAACAAAAAACCCUACAGUGUCACUUCCAUCCUGCCUCAACAGAGGAUUGAGCAUCA
B11: chr14:63839279:63839280:-_ENSG00000154001_ENST00000337537|hu_hu|FALSE|FALSE (ssRNA)
RNA: B9 RNA with G80U, G81A
B12: chr1:225611761:225611762:-_ENSG00000143815_ENST00000272163|hu_mus|hu_hu_hu_mus_True|38_48 (ssRNA)
RNA: GGGAGUUCUACAGUCCGACGAUCCCAGGCCAUCGGCCUCUGACCACUUCACCCUCAACAAACUUCCUACUUGGCAUUUUCUAAAAUUAACCUGCGCCAGGUUCCGGGGGAACUCCAGCCACUCCAGGACAGUCACCAGCAGCCCAACAGAGGAUUGAGCAUCA
B13: chr1:225611761:225611762:-_ENSG00000143815_ENST00000272163|hu_mus|hu_hu_hu_mus_True|38_98 (ssRNA)
RNA: B12 RNA with G41U, A89G, C90U, C94G, G95C
B14: chr7:26237324:26237325:-_ENSG00000122566_ENST00000356674|hu_mus|FALSE|FALSE (ssRNA)
RNA: GGGAGUUCUACAGUCCGACGAUCCUCAUAGUAGUUUCUCAAACUUUCUUCUGUGGUUUCAAAGCUUAAGCCACCAAUAAAGAGCUUUCGGAACUGUUCCUUUUCUCUCUUUUUCCUCUCCAAAGGAACAGUUUCUAAAGUUUUCAACAGAGGAUUGAGCAUCA

target: T1, UNK ZnF1-3 (human, UniProt Q9C0B0 31-174); assay: nsRBNS (natural sequence RNA bind-n-seq); RBNS binding buffer (assumed for nsRBNS): 25 mM Tris pH 7.5, 150 mM KCl, 3 mM MgCl2, 0.01% Triton X-100, 500 ug/ml BSA, 20 U/ml SUPERase-In, 4 C; UNK is unkempt and MSI1 is Musashi-1; names of the RNAs are library labels; protein concentration not given here; high values mean tight binding
T1 sequence: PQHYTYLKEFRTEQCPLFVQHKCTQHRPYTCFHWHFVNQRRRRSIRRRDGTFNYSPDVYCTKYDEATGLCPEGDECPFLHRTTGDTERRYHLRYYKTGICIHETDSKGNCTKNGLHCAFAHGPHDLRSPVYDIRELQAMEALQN

Binder | binding signal
B1 | 1.03 enrichment R
B2 | 0.508 enrichment R
B3 | 1.37 enrichment R
B4 | 0.995 enrichment R
B5 | 0.8 enrichment R
B6 | 3.59 enrichment R
B7 | 0.909 enrichment R
B8 | 1.42 enrichment R
B9 | 3.96 enrichment R
B10 | 11.5 enrichment R
B11 | 4.18 enrichment R
B12 | 1.33 enrichment R
B13 | 1.5 enrichment R
B14 | 0.272 enrichment R
